Assay outcomes from PubChem.
Compounds with a hit are over-represented: about 9.3% of the library has one in this group of screens.
ELG1 genotoxic = induces genotoxicity in HEK293T cells with luciferase-tagged ELG1; HEK293T ELG1-luciferase reporter, luminescence, 16 h; Potency, µM (highest dose often 46 µM), for the others: at the top dose activity change, positive = activation, usual class: activators; actives 1.3% (n = 330,000); also: % of control where 0% means no effect; nearly all actives have a fitted effect of over 60% in size
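DMSO vehicle served as control against compound-treated ELG1-luciferase HEK293T cells; exposure lasted 16 hr at 37 °C and 5% CO2, followed by ONE-Glo luminescence detection after 30 min.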
NPC1 promoter act = NPC1 promoter activation; Huh7 NPC1 promoter luciferase reporter, 24 h; Potency, µM (series often up to 9.22 µM), for inactives: at the top dose activation, usual class: activators; actives 2.4% (n = 320,000); AID 485313; also: % of control where 0% means no effect; nearly all actives have a fitted effect of over 60% in size
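Huh7 cells stably carrying NPC1 promoter–luciferase, plated in Opti-MEM with 10% FBS for 2 h, were exposed to compound in DMSO for 24 h at 37 °C; luciferase reagent was added for 10 min and luminescence read.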
ELG1 DNA repair = ELG1-dependent DNA repair inhibition | HEK293T ELG1-luciferase reporter, luminescence, 16 h; DNA damage induced by 5-fluorouridine | Potency, µM (doses to about 46.1 µM), inactives show at the top dose activity change, negative = inhibition, usual class: inhibitors | actives 2.3% (n = 330,000); also: % is scaled to controls: 0 for no effect and ±100 for the full control effect; nearly all actives have a fitted effect of over 55% in size
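Luminescence from the luciferase reporter, measured 30 min after ONE-Glo reagent at room temperature, was the read-out. Beforehand, 2,000 cells per well were exposed for 16 hr at 37 °C to 5-fluorouridine together with compound or vehicle.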
SMN2 splice up = SMN2 splice variant enhancement; actives 2.8% (n = 210,000); Potency, µM (top dose mostly 46.1 µM), for the others: at the highest dose activity change, positive = activation, most hits filed as activators; HEK293 SMN2-luciferase splicing reporter, luminescence, 30-36 h; also: % of control where 0% means no effect; nearly all actives have a fitted effect of over 55% in size
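qHTS luciferase splicing reporter: luminescence rises when SMN2 exon 7 is included in transfected HEK293 cells. Compound exposure lasted 30-36 h at 37C, with 4.5 mM final sodium butyrate as control, followed by a ONE-Glo read.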
Rab9 prom act = Rab9 promoter activation; Huh7 Rab9 promoter-luciferase reporter, luminescence, 24 h; Potency, µM (highest dose often 9.22 µM), for the others: top-dose activation, negative = inhibition, hits mostly activators; actives 2.8% (n = 320,000); AID 485297; also: % of control where 0% means no effect; nearly all actives have a fitted effect of over 60% in size
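Cell-based reporter: Huh7 stable for Rab9 promoter-driven luciferase, plated in reduced-serum medium with 10% FBS at 1500 cells/well, compound-treated 24 h at 37 °C, luminescence read after 10 min reagent.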
FLuc modulator = inhibits or activates purified firefly luciferase, miR-21 counter-screen. P08659. purified FLuc, Km substrates, luminescence inhibition. Potency, µM (highest dose often 57.5 µM), without a hit: at the top dose activity change, negative = inhibition, usual class: inhibitors. actives 6.9% (n = 360,000). AID 588342;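 also: plate controls were vehicle for no effect and reference inhibitor for full effect; nearly all actives have a fitted effect of over 55% in size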
Target sequence (P08659 whole entry, looked up): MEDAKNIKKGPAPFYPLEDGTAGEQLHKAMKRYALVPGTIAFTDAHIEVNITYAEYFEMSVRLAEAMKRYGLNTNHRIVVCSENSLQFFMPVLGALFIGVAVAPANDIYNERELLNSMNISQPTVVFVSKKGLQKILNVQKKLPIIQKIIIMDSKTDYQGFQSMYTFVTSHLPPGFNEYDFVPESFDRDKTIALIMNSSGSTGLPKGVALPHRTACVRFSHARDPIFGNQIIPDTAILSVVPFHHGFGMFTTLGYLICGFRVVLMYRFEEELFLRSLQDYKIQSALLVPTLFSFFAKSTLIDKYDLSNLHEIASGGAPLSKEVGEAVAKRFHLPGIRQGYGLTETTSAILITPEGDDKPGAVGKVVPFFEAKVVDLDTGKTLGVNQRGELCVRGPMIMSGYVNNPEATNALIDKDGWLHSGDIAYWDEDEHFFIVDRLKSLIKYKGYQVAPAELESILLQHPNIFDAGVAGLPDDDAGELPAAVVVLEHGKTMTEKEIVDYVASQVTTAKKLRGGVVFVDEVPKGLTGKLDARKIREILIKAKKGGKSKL
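Purified P. pyralis luciferase (10nM final) with 10uM D-luciferin and 10uM ATP (Km levels) in 50mM Tris acetate pH 7.5, 10mM Mg acetate, 0.01% Tween-20, 0.05% BSA; qHTS 6-point titration, ~60 µM downward; luminescence read.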
Active calls of the source: *; ? = inconclusive; · = not tested or not shown. Calls follow the shape of the dose curve; as a rule, active = well fitted curve in the direction sought with a large enough effect; inconclusive = small, poorly fitted or top-dose-only effect, or another doubt; inactive = no such curve, though single readings can be large; an effect the other way counts as inactive or inconclusive. Potency is read from the fitted curve at half-maximal effect.

SMILES	ELG1 genotoxic	NPC1 promoter act	ELG1 DNA repair	SMN2 splice up	Rab9 prom act	FLuc modulator
O=C(NCCc1csc(-c2cccnc2)n1)c1cccs1	-4%	0%	?	-1%	2%	?
CCn1nc(C)c2c(-c3ccccc3)cc(=O)n(C(C)C(=O)NCc3cccc(OC)c3)c21 (centres undefined)	·	·	·	·	·	-1%
COc1ccc(-c2csc3nc(C)nc(N4CCCCC4)c23)cc1OC	-8%	-2%	?	-22%	1%	-18%
COC(=O)c1c(-c2ccccc2)csc1NC1=NS(=O)(=O)c2ccccc21	?	25%	?	0.56µM*	2.5µM*	0.6µM*
O=C1CCc2cc(NS(=O)(=O)c3ccc(Cl)cc3)cc3c2N1CC3	?	4%	?	·	1%	-5%
O=C(N/N=C/C1CC2CCC1C2)c1ccc2c(c1)OCO2 (centres undefined)	1%	-5%	?	-3%	3%	13µM*
COc1ccccc1CNC(=O)CC(c1ccc(C)cc1)N1Cc2ccccc2C1=O (centres undefined)	·	·	·	·	·	-3%
CN1CCc2c(OCc3ccc(F)cc3)cccc2C1=O	-2%	-8%	10%	-14%	-8%	-11%
CC(c1ccco1)N(C(=O)COc1ccc(Cl)cc1Cl)c1ccccn1 (centres undefined)	2.3µM*	24%	?	14%	?	4.3µM*
O=C1N(c2ccccc2)CCN1c1ccccc1	?	0.5µM*	?	·	1.1µM*	1.5µM*
COc1ccc(Nc2c3c(nc4ccc(NC(=O)c5cc(Cl)ccc5OC)cc24)CCCC3)cc1OC	·	·	·	-107%	·	9%
CCOCCc1nnc(NC(=O)C(=O)c2cc(C)n(-c3ccc(C)cc3C)c2C)s1	·	·	·	·	·	-2%
COc1ccc(NC(=O)CSc2n[nH]c(-c3ccncc3)n2)cc1Cl	10%	·	10%	·	·	·
O=C1CCCc2nc(N3CCN(Cc4ccccc4)CC3)ncc21	-10%	-4%	?	-28%	0%	-2%
CC(=O)N1N=C(c2ccc(Cl)cc2)OC1c1ccc(C(C)C)cc1 (centres undefined)	?	24%	?	19%	29%	12µM*
O=C(Nc1ncc([N+](=O)[O-])s1)c1ccccc1Br	8%	3.5µM*	-1%	·	?	?
O=C(/C=C/Nc1ccccc1F)c1ccc(Br)cc1	1µM*	0.56µM*	?	5µM*	0.79µM*	0.48µM*
CC(O)[C@H]1CNCCN1CCc1cccc(F)c1 (some centres undefined)	4%	-1%	15%	·	2%	-1%
COc1ccc(S(=O)(=O)N(CC(=O)NCCSc2ccccc2)c2ccc(C)cc2)cc1	·	·	·	-18%	·	-12%
CC(=O)Cn1ncc(Br)c(Br)c1=O	-21%	-41%	?	-108%	-43%	8%
CCOC(=O)c1c(S(=O)(=O)N2CCCC(C(=O)NCc3cccc(OC)c3)C2)c(C)n(C)c1C (centres undefined)	·	·	·	·	·	-7%
COc1ccccc1/C=C/C(=O)c1c2c(c(C)[nH]c1=O)CCCC2	-5%	0%	18µM*	-54%	-30%	-7%
Cc1c(NC(=O)/C(C#N)=C/c2ccc(-c3ccc(Cl)c(Cl)c3)o2)c(=O)n(-c2ccccc2)n1C	-13%	-4%	21µM*	-50%	-4%	-20%
Cc1nn(C)c(=O)n1-c1ccc(Oc2ccccc2)cc1	0%	-3%	21%	8%	-1%	1%
COc1ccc(C)c2sc(=NC(=O)c3cccc(N4C(=O)CCC4=O)c3)n(C)c12	?	?	?	·	?	6.7µM*
SMILES	ELG1 genotoxic	NPC1 promoter act	ELG1 DNA repair	SMN2 splice up	Rab9 prom act	FLuc modulator
C/C(=N\NC(=O)c1sccc1C)c1cccnc1	?	?	?	·	?	13µM*
CCOc1cccc(-c2cc(-c3n[nH]c(=S)n3CC)c3ccccc3n2)c1	-10%	8%	-12%	-16%	-6%	12µM*
O=S(=O)(c1cccc(-c2csc(N/N=C/c3ccco3)n2)c1)N1CCOCC1	-15%	-2%	23µM*	·	-10%	?
CCC1CCCCN1S(=O)(=O)c1ccc(NC(=O)c2ccncc2)cc1 (centres undefined)	-11%	-26%	5.2µM*	·	-24%	-2%
C=CCn1c(=NC(=O)c2ccco2)sc2cc(C(=O)OCC)ccc21	9%	12%	24%	-8%	-1%	-1%
CCCCNc1c(-c2cccc(-c3ccc(OC)cc3)c2)nc2ccc(C)cn12	-5%	16%	3.2µM*	·	10%	9.5µM*
COc1cccc(CNC(=O)COc2ccc(C(=O)c3ccccc3)cc2)c1	-6%	?	-14%	·	9%	-12%
COc1ccc2oc3cc(C)[n+]([O-])c(-c4ccc(Br)cc4)c3c2c1	-1%	-8%	21µM*	-65%	-2%	3%
Cc1cc(NC(=O)c2oc3ccccc3c2C)ccc1-n1cnnn1	-2%	19%	16%	-10%	4%	4.8µM*
Nc1ncnc2nc(Sc3ccc(Cl)cc3)[nH]c12	1%	-2%	3%	-27%	-4%	-2%
Cn1c(=O)c2c(ncn2CCOc2cccc(Br)c2)n(C)c1=O	-13%	-8%	8.2µM*	·	-11%	-1%
CCOc1ccc2nc(Cl)sc2c1	0%	1%	3%	10%	4%	-11%
Cc1c(Cl)sn(-c2ccc(Cl)cc2)c1=O	1%	-24%	?	-99%	-39%	8.5µM*
CC(=O)N1CCc2c(sc(NC(=O)C3COc4ccccc4O3)c2C(N)=O)C1 (centres undefined)	20%	10%	-7%	·	11%	-18%
Oc1cc(NCc2cccnc2)ccc1-c1nc2ccccc2o1	?	1.4µM*	?	11µM*	?	7.6µM*
CSc1cccc(NC(=O)c2cccc3cccnc23)c1	?	?	?	·	26%	6.7µM*
CC(=O)Nc1ccc(C(=O)Nc2ccc3c(c2)OCO3)cc1	13%	16%	?	3%	24%	?
COc1ccc(OCCOC(=O)Nc2ccccc2)cc1	0%	1%	-6%	·	-4%	-11%
CCn1c(O)c(C=C2N=c3ccccc3=N2)sc1=S	0%	-1%	-5%	-13%	1%	2%
COc1cccc(/C=C/c2ccc3cccc(O)c3n2)c1OC	18µM*	3.5µM*	?	·	?	2.7µM*
CN(C)S(=O)(=O)Nc1ccc(NS(=O)(=O)N(C)C)c(S(=O)(=O)c2ccccc2)c1	5%	3%	0%	-2%	-2%	3%
CC(C)CN(C(=O)C1CCCO1)C1CCS(=O)(=O)C1 (centres undefined)	2%	-1%	?	·	0%	-2%
